According to PubChem BioAssay AID1347043 (National Center for Advancing Translational Sciences (NCATS), 2019):
The campaign covered roughly 76,000 compounds. About 1,900 (2.5%) were called active. Entries that show only a call come without a potency. Not shown: some 5% with an inconclusive outcome. The call rests on the fitted dose curve; in most records, active means well fitted inhibition curve with a large enough effect; inconclusive means small, poorly fitted or top-dose-only effect; inactive means flat fitted curve, though single readings scatter. For the sample, actives were picked, then their nearest neighbours and some compounds at random.
Further: nearly all actives have a fitted effect of over 65% in size.
Potency means the concentration at half of the fitted maximal effect.

Each molecule was assayed against Luciferin 4-monooxygenase (Photinus pyralis) (UniProt P08659) (assay: Firefly luciferase inhibition profiling of diverse chemical library using quantitative high-throughput screening). Conditions: purified P. pyralis luciferase, luminescence, biochemical; series mostly up to 115 µM.
Luciferin 4-monooxygenase (Photinus pyralis), sequence (P08659 whole entry, looked up): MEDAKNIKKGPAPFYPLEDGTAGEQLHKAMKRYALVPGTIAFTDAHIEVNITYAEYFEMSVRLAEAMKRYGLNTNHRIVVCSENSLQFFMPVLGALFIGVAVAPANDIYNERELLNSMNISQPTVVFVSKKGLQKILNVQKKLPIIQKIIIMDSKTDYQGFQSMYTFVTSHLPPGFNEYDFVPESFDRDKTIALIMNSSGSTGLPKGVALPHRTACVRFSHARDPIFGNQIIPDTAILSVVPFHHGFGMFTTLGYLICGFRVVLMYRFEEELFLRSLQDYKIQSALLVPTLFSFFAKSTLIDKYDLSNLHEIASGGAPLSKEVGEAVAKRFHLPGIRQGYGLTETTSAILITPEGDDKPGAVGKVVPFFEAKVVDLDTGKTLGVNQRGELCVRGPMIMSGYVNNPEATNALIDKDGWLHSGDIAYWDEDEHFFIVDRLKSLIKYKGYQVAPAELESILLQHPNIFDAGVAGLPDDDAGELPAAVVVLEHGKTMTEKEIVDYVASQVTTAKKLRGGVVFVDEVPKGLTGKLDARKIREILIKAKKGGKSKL
In short: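 Luminescence read by CCD imaging after purified firefly luciferase (10nM final) was added to substrate buffer holding 10uM D-luciferin and 10uM ATP, pH 7.5, pre-dosed with compound.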
In the case of `COc1ccc(CNC(=O)c2ccc3c(c2)N(C)C2CCCCN2C3=O)c(OC)c1` (stereo not given), the Potency is reported as “inactive”. In the case of `CCN1c2cc(C(=O)NCc3ccc(OC)cc3OC)ccc2C(=O)N2CCCCCC21` (stereo not given), the Potency is reported as “inactive”. With `C[C@@H](NC(=O)C1=C[C@@H](NC(=O)CC2(CC(=O)O)CCCC2)[C@@H](O)[C@H](O)C1)C(N)=O` the Potency was “inactive”. `C=CCN1C(=O)[C@@H]2C[C@@H](NC(=O)c3ccncc3)CCN2C1=O` was tested, and the Potency was “inactive”. `COc1ccc2[nH]c(C[C@@H]3C[C@@H](C(C)C)[C@H](CNC4CCN(C)CC4)C=C3C)nc2n1` was tested, and the Potency was “inactive”. For `COCCOCC(=O)N1CCCC(c2nc(-c3ccccc3)no2)CCNC(=O)CC1` (stereo not given), the Potency was “inactive”. With `O=C(NC1CCN(Cc2ccc(F)c(F)c2)CC1)c1ccc2nccn2c1` the Potency was “inactive”. `CCNC(=O)O[C@@H]1CO[C@H]2[C@@H]1OC[C@@H]2NC(=S)Nc1cccc2ccccc12` was tested, and the Potency was “inactive”. For `Cc1ccsc1C(=O)NCC1Cn2cccc2C(=O)N1Cc1ccccc1` (stereo not given), the Potency was “inactive”. For `COc1cccc(-c2ncc3c(n2)OCCN(Cc2ccc(F)cc2F)C3=O)c1OC`, the Potency was “inactive”. For `COc1ccnc(CN2CCN(C)C3(CCC(=O)N(C)CC3)C2)c1OC` (stereo not given), the Potency was “inactive”. `CC(C)NC(=O)C1COC2(CCN(C(=O)c3ccccc3Cl)CC2)N1C(=O)c1ccccc1` (stereo not given) was tested, and the Potency was “inactive”. `CCC(CC)C(=O)N1CCC(N2CCCC(C(=O)NCc3ccccc3)C2)CC1` (stereo not given) was tested, and the Potency was “inactive”. For `Cc1nn(Cc2ccccc2)c(C)c1[C@@H]1C=C[C@@H](NC(=O)NC(C)C)C1`, the Potency was “inactive”. For `CN(C)c1ccc(CN2CCC3(CC(Cc4ccccc4)=NO3)C2)cc1` (stereo not given), the Potency was “inactive”. For `Cn1cnc(S(=O)(=O)N2CCC(N(C(=O)C3CC3)C3CCOCC3)CC2)c1`, the Potency was “inactive”. `CC(=O)Nc1ccc(CN2CCCC3(CC(c4cccc(C(F)(F)F)c4)=NO3)C2)cc1` (stereo not given) was tested, and the Potency was “inactive”. With `Cc1ccc([S+](=O)([O-])N2CCn3c(nn(-c4ccncc4)c3=O)C2)cc1` the Potency was “inactive”. For `CC(C)(C)c1ccnc(N[C@H]2CO[C@H]3[C@@H]2OC[C@@H]3NC(=O)CC2(CC(=O)O)CCCC2)n1`, the Potency was “inactive”. `Cc1ccc(CN2CCc3nc(C)nc(-c4ccc(O)cc4)c3C2)cc1` was tested, and the Potency was “inactive”. `COCc1noc(-c2ccc(NCCN3CCNC3=O)nc2)n1` was tested, and the Potency was “inactive”. In the case of `O=C(NC1CCCN(c2cc(-c3ccc(Cl)cc3)[nH]n2)C1)c1ccncc1` (stereo not given), the Potency is reported as 12.6 µM (active). For `O=C(c1ccncc1)N1CCC(c2cc(-c3ccc(F)cc3)n[nH]2)CC1`, the Potency was “inactive”. In the case of `CCn1cnnc1CC1CCN(C(=O)C2CCN(Cc3nc(-c4cccc(C)c4)oc3C)CC2)CC1`, the Potency is reported as “inactive”. With `CC(C)CNC(=O)N1CCCC(c2noc(COc3ccccc3F)n2)C1` (stereo not given) the Potency was “inactive”. For `O=C(c1ccccc1-n1cccn1)N1CCN(Cc2ccccc2CO)CC1`, the Potency was “inactive”. In the case of `O=C(NCCC1CCN(C(=O)Nc2cc(F)ccc2F)CC1)c1cc(F)ccc1F`, the Potency is reported as “inactive”. With `CCNC(=O)C1C(c2cccc(NC(=O)c3ccc(OC)cc3)c2)OC(=O)N1Cc1ccc(C)cc1` (stereo not given) the Potency was 11.2 µM (active). For `Cc1c(-c2ccc(F)cc2)[nH]c2ccc(CNC(=O)c3ccc(CO)o3)cc12`, the Potency was “inactive”. `CCc1noc(-c2ccn3c(CNC(=O)c4ccc(OC)c(F)c4)nnc3c2)n1` was tested, and the Potency was “inactive”. With `COc1ccc(CN2CCOc3nc(-c4cc(F)cc(OC)c4)ncc3C2=O)cc1` the Potency was 28.2 µM (active). In the case of `CNC(=O)[C@@H]1CN(C(=O)Cc2c[nH]c3ccccc23)C[C@H]1COC`, the Potency is reported as “inactive”. With `CCCNC(=O)N(C1CCOCC1)C1CCN(C(=O)c2ccncc2)CC1` the Potency was “inactive”. `Cc1cccc(S(=O)(=O)N2CCc3c(C(=O)NC(C)C)cccc32)c1` was tested, and the Potency was “inactive”. With `Cc1ccccc1CNC(=O)c1ccc2c(c1)N(C)C1CCCCN1C2=O` (stereo not given) the Potency was “inactive”. For `CCOc1cccc(CNC(=O)c2ccc3c(c2)N(S(C)(=O)=O)CC3)c1`, the Potency was “inactive”. For `O=C(c1ccccc1)N1CCCC(c2noc(COc3ccccc3)n2)C1` (stereo not given), the Potency was “inactive”. In the case of `COc1cc(-c2noc(-c3nc(-c4ccc5c(c4)OCO5)no3)n2)cc(OC)c1OC`, the Potency is reported as “inactive”. With `CN1c2cc(C(=O)Nc3ccc(F)c(F)c3)ccc2C(=O)N2CCCCCC21` (stereo not given) the Potency was 5.62 µM (active). In the case of `O=C(Nc1ccccc1)c1nc2c(o1)CCN(Cc1cccc(Cl)c1)CC2`, the Potency is reported as 1.58 µM (active). For `CN(c1ccccc1)c1cc(=O)c2ccnc(Nc3cccc([S+](C)(=O)[O-])c3)c2o1`, the Potency was “inactive”. For `CCOc1ccc(C(=O)N2CCCN(C(=O)C3CC3)c3ccccc32)cc1`, the Potency was “inactive”. With `Cc1ccc(C2Cn3nnc(C(=O)N4CCC(C(=O)Nc5ccc(Cl)cc5)CC4)c3CO2)cc1` (stereo not given) the Potency was 15.8 µM (active). In the case of `CN(c1ccccc1)c1cc(=O)c2ccnc(-c3ccc(CO)cc3)c2o1`, the Potency is reported as “inactive”. `O=C(C1CC1)N1CCCC(c2noc(COc3ccccc3F)n2)C1` (stereo not given) was tested, and the Potency was 35.5 µM (active). For `OC1(CN2CCCCC2)CCN(c2nc3ccccc3s2)C1` (stereo not given), the Potency was 10 µM (active). With `COC(=O)c1cccc2nc([C@H]3CCN(Cc4ccccc4)C3)oc12` the Potency was “inactive”. `Cc1ccc(S(=O)(=O)N2CCC(CCC(=O)NCc3ccccc3)CC2)cc1` was tested, and the Potency was “inactive”. `Cc1noc(-c2cccn3c(CNC(=O)c4ccco4)nnc23)n1` was tested, and the Potency was “inactive”. `O=C(Nc1cccc(F)c1)c1cc2n(n1)CC(c1ccc(Cl)cc1)OC2` (stereo not given) was tested, and the Potency was “inactive”. In the case of `COc1ccc2[nH]c(C(=O)N[C@@H]3CN(S(C)(=O)=O)C[C@H]3CN(C)C)cc2c1`, the Potency is reported as “inactive”. In the case of `COc1ccc(C)cc1NC(=O)Cn1nc2n(c1=O)CCCC2`, the Potency is reported as “inactive”. In the case of `CCCn1c(C)cnc1CC1CCN(C(=O)CCOC)CC1`, the Potency is reported as “inactive”. In the case of `Cc1cc(CN(C)C(=O)c2cc(COc3ccc(F)cc3F)on2)n[nH]1`, the Potency is reported as “inactive”. In the case of `Cc1cccc(NC(=O)C2CC(=O)N(c3n[nH]c4ccccc34)C2)n1` (stereo not given), the Potency is reported as “inactive”. `c1cc(N2CCOCC2)ccc1-c1cc(-c2cn[nH]c2)c2cncn2c1` was tested, and the Potency was 22.4 µM (active). `COc1cc(Cl)ccc1C(=O)N1CCC[C@H]1c1nc(-c2ccccc2)no1` was tested, and the Potency was “inactive”. In the case of `CC(C)COc1cc(=O)n2c(c1C(=O)NCCCN1CCOCC1)CCCCC2`, the Potency is reported as “inactive”. For `O=C([C@@H]1C[C@@H](O)[C@H](O)[C@@H]2NC(=S)N(c3ccc(OC(F)(F)F)cc3)[C@@H]21)N1CCCCC1`, the Potency was 14.1 µM (active). `O=C(NCC1CN(Cc2ccccc2)CC12CN(c1ccccc1)C2)Nc1ccccc1` (stereo not given) was tested, and the Potency was “inactive”. For `O=C(NCC1CC1)c1nc2c(o1)CCN(CCc1ccccc1)CC2`, the Potency was “inactive”. In the case of `Cc1ccc(CS(=O)(=O)N2CCC(C3CCNC3)CC2)cc1C` (stereo not given), the Potency is reported as “inactive”. `COc1ccc(-c2cc(N3CCC(NC(=O)c4cccc(C)c4)CC3)n[nH]2)cc1` was tested, and the Potency was “inactive”. With `CN1C(=O)CO[C@H]2CN(C(=O)c3ccccc3)C[C@H]21` the Potency was “inactive”. With `c1c[nH]c(CNC[C@H]2Cn3ccnc3CO2)n1` the Potency was “inactive”. In the case of `COc1ccc(C(=O)NCC(=O)N2CCCCCCNC(=O)CC2c2ccccc2)cn1` (stereo not given), the Potency is reported as “inactive”. For `CN(Cc1ccccc1F)Cc1ccccc1F`, the Potency was “inactive”. For `COc1ccc(CN2CCc3oc(C)c(C(=O)NC(C)Cn4ccc(C)n4)c3C2)cc1` (stereo not given), the Potency was “inactive”. With `Cc1cnc(CCNC(=O)c2ccco2)n1C1CCC1` the Potency was “inactive”. For `CCNC(=O)N1CCCC1c1noc(CCC(=O)NCC2CC2)n1` (stereo not given), the Potency was “inactive”. For `Cc1ccccc1CN1CCOc2cc([S+](=O)([O-])N(C)C)ccc2C1`, the Potency was “inactive”. In the case of `O=C(NCc1ccccc1C(F)(F)F)c1cc2n(n1)CC(c1ccc3c(c1)OCO3)OC2` (stereo not given), the Potency is reported as “inactive”. In the case of `O=C(Nc1ccc([C@@H](O)[C@H]2COCC(=O)N2Cc2ccccc2F)cc1)C1CCCCC1`, the Potency is reported as “inactive”. With `Cc1ccc(-c2nc(CNS(=O)(=O)C3CC3)[nH]c2-c2ccccn2)cc1` the Potency was “inactive”. In the case of `COCCNC(=O)[C@H]1C[C@H](Oc2cccnc2)CN1S(=O)(=O)c1cn(C)cn1`, the Potency is reported as “inactive”. For `Cc1ccc(C(=O)N2CCCC(c3nc(-c4ccccc4)no3)CCNC(=O)CC2)cn1` (stereo not given), the Potency was 28.2 µM (active). For `COc1cc(=O)n2c(c1C(=O)Nc1cc(C)ccc1C)CCCC2`, the Potency was “inactive”. `Cc1nc(-c2ccccc2)n(CC(=O)NCc2ccc(F)cc2)c(=O)c1CCO` was tested, and the Potency was “inactive”. In the case of `CC(=O)N1CCc2[nH]cnc2C12CCN(C(=O)C(C)Oc1ccccc1)CC2` (stereo not given), the Potency is reported as “inactive”. In the case of `CC(NC(=O)Cc1cccc(F)c1)C(=O)N1CCN(c2ccccn2)CC1` (stereo not given), the Potency is reported as “inactive”. `CC(C)CC(=O)N1CCC(c2noc(-c3cnccn3)n2)C1` (stereo not given) was tested, and the Potency was “inactive”. For `COc1cccc(CC(=O)NCCc2noc(-c3cccnc3)n2)c1`, the Potency was “inactive”. `COc1ccccc1N1CCN(C(=O)Cn2c(N3CCc4ccccc4C3)nc(C)cc2=O)CC1` was tested, and the Potency was “inactive”. `CNc1nc(C(=O)NCc2ccc3[nH]c(-c4ccc(F)cc4)c(C)c3c2)cs1` was tested, and the Potency was 12.6 µM (active). `COc1ccc(C(=O)NCCC2CCN(C(=O)Nc3cc(F)ccc3F)CC2)cc1` was tested, and the Potency was 25.1 µM (active). For `COc1ccc(C(=O)N2CCC3(CC2)CC(OC)CCO3)cc1OC` (stereo not given), the Potency was “inactive”. With `C[S+](=O)([O-])CCn1ncc2cc(OCc3cccc(-c4ccccc4)c3)ccc21` the Potency was 14.1 µM (active). With `Cc1ccc(C2Cn3nnc(C(=O)N4CCC(C(=O)NCCc5ccccc5)CC4)c3CO2)cc1` (stereo not given) the Potency was 12.6 µM (active). With `CCC(C)(C)NC(=O)c1cccc2c1CCN2C(=O)Nc1ccc(C)cc1` the Potency was 1.78 µM (active). In the case of `Cc1ccc(C(=O)Nc2ccc(C(O)[C@H]3COCC(=O)N3Cc3ccccc3F)cc2)cc1` (stereo not given in full), the Potency is reported as 28.2 µM (active). `O=C([C@H]1C[C@H](Oc2cccnc2)CN1C(=O)CCCc1ccccc1)N1CCOCC1` was tested, and the Potency was “inactive”. For `Cc1cc(NC(=O)c2ccc3c(c2)OCCN(CCC(F)(F)F)C3)ccc1F`, the Potency was “inactive”. With `Cc1cc(C)cc(C(=O)Nc2ccc3c(N4CCCC4)ncnc3c2)c1` the Potency was “inactive”. In the case of `O=C(NC1CC1)c1ccc2c(c1)C1(CCN(CC3CC3)C1)CN2Cc1ccccc1` (stereo not given), the Potency is reported as “inactive”. For `COc1ccccc1-c1cn(C)c(=O)n2cc(COc3ccc(C(=O)O)cc3)nc12`, the Potency was “inactive”.
